The source of these data is PubChem BioAssay (NCATS).

Unmarked numbers belong to inactive results. Entries that show only a call come without a potency. Active and inactive are the calls of the source. The call rests on the fitted dose curve; in most records, active means well fitted inhibition curve with a large enough effect; inconclusive means small, poorly fitted or top-dose-only effect; inactive means flat fitted curve, though single readings scatter.

The subject of this assay is Nanoluciferase (engineered Oplophorus gracilirostris luciferase). The experiment in a line: Primary Nanoluciferase (NLuc) qHTS assay for identification of artifact compounds. (AID 1845222). The note with it: NLuc-conditioned medium, Nano-Glo luminescence, 5 min; series mostly up to 54.1 µM. In outline: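 Luminescence from secreted NLuc (filtered, 1:55-diluted S16 cell medium) read 5 min after Nano-Glo substrate; compounds preincubated 15 min, RT. Hill fits of inhibition normalized to DMSO and no-enzyme.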
As for `COc1cc2ncnc(Nc3ccc(O)cc3)c2cc1OC`, the Potency result was “inactive”.

For the compound `C=C1CCC2C(C)(C)C(O)CCC2(C)C1CCC(C)CCOC(C)=O` (centres undefined), the Potency entry is “inactive”. Turning to `CC1(C)C=CN2C(=O)C3=CCCN3C(=O)[C@@H]2C[C@@]12Nc1ccccc1C2=O`, the Potency entry is “inactive”. Still for that read-out and setting: the value for `OC/C=C/c1ccc(O[C@@H]2O[C@H](CO)[C@@H](O)[C@H](O)[C@H]2O)cc1` was “inactive”; that for `C=C(C(=O)O)C1CC2=C(C)CCCC2(C)C[C@@H]1O` (some centres undefined) was “inactive”; that for `CO[C@H]1C[C@@H]2CC[C@@H](C)[C@@](O)(O2)C(=O)C(=O)N2CCCC[C@H]2C(=O)O[C@H]([C@H](C)C[C@H]2CC[C@@H](OP(C)(C)=O)[C@H](OC)C2)CC(=O)[C@H](C)/C=C(\C)[C@@H](O)[C@@H](OC)C(=O)[C@H](C)C[C@H](C)/C=C/C=C/C=C/1C` was “inactive”. Still for that read-out and setting: the value for `CSc1ccc(C(=O)N[C@@H]2CCCC[C@@H]2NC(=O)CNC(=O)c2cc(C(F)(F)F)ccc2NC(=O)NC(C)C)cc1` was “inactive”; that for `C=CC(C)(C)c1[nH]c2cc3c(cc2c1CC1NC(=O)C2=CCCN2C1=O)C=CC(C)(C)O3` (centres undefined) was “inactive”. On the same count and under the same terms, for `CC(=O)OCC1(O)CCC2C(COC3OC(CO)C(O)C(O)C3OC(=O)/C=C/c3ccc(O)cc3)=COC(OC(=O)CC(C)C)C21` (centres undefined) the value was “inactive”. Turning to `CN=C(N)NCCCCC/C=C(/C)CC(C)C1OC(=O)C(C)C(O)/C=C/C(C)C(O)CC(O)C(C)C(O)CCC(C)C(O)CC2(O)OC(CC(OC(=O)CC(=O)O)CC(O)CC(O)C(C)C(O)/C(C)=C/CCC1C)CC(O)C2O` (centres undefined), the activity, negative = inhibition was -0.658% [at 11.6 µM]. For `COc1ccc([C@@]2(O)c3c(ccc(CC=C(C)C)c3O)NC(=O)[C@@H]2OC)cc1`, the Potency entry was “inactive”.

`C[C@@H]1CCC/C=C/[C@H]2CC(=O)C[C@@H]2[C@@H](O)/C=C/C(=O)O1`: the Potency result was “inactive”. On to `CC1(C)CCCC2(C)C(CO)C(CO)=CCC12` (centres undefined), for which the Potency result is “inactive”. Turning to `C[C@@H]1O[C@@H](O[C@@H]2[C@@H](O)[C@H](O[C@H]3CC[C@@]4(C)C(CC[C@]5(C)C4CC=C4[C@@H]6CC(C)(C)CC[C@]6(C(=O)O[C@@H]6O[C@H](CO)[C@@H](O)[C@H](O)[C@H]6O)CC[C@]45C)C3(C)C)O[C@H](C(=O)O)[C@H]2O)[C@H](O)[C@H](O)[C@H]1O` (some centres undefined), the activity, negative = inhibition is 2.86% [at 11.6 µM]. With `CC(=O)O[C@@H]1CC(C)=C2[C@H]1[C@H](C)CC[C@H]2/C=C(\C)C(=O)O`, the Potency entry was “inactive”. `C=CC(=O)Nc1cc(Nc2ncc(Cl)c(-c3c[nH]c4ccccc34)n2)c(OC)cc1N(C)CCN(C)C`: the Potency result is “inactive”.

On to `COc1ccc(C2COc3cc(O)ccc3C2)c(O)c1` (centres undefined), for which the Potency entry was “inactive”. The same measure, in the same setting: the value for `C=C1[C@H](OC(C)=O)[C@H]2[C@@H](OC(C)=O)[C@](C)(OC(C)=O)C[C@]2(OC(C)=O)C(=O)[C@H](C)/C=C/C(C)(C)C(=O)[C@H](OC(=O)C(C)C)[C@H]1OC(C)=O` was “inactive”; that for `COC(=O)Cc1cc2c(c([N+](=O)[O-])c1)N(C(=O)CC[C@H](N)C(=O)O)CC2` was “inactive”. With `N#CC(c1ccnc(OCc2ccc(CN3CCOCC3)cc2)n1)c1nc2ccccc2s1` (centres undefined), the Potency entry was “inactive”. In the case of `Cc1ccc(S(=O)(=O)Nc2ccccc2N2CCCCC2)s1`, the Potency entry is “inactive”. Still for that read-out and setting: the value for `C/C=C1\[C@H](O[C@@H]2O[C@H](CO)[C@@H](O)[C@H](O)[C@H]2O)OC=C2C(=O)OCCc3ccc(O)c(c3)Oc3ccc(cc3)CCOC(=O)C[C@H]21` was “inactive”; that for `COc1c(/C=C/C(C)(C)O)ccc2c1C(=O)OCc1cc(C)cc(O)c1O2` was “inactive”.

For the compound `CC(C)/C=C1\NC(=O)C(C(C)C)n2c1nc1c(c2=O)C=CC=CO1` (centres undefined), the Potency entry is “inactive”.

With `C=C1C(OC(C)=O)CCC2(C)CC3(OC)OC(=O)C(C)=C3CC12` (centres undefined), the Potency result was “inactive”.

For the compound `O=C1C=CC(O)(/C=C/C(=O)OC[C@H]2O[C@@H](Oc3ccc(O)cc3)[C@H](O)[C@@H](O)[C@@H]2O)C=C1`, the Potency entry was “inactive”. On to `O=S(=O)(Nc1ccccn1)c1ccc(N=Cc2c(O)[nH]c3ccc4ncsc4c23)cc1`, for which the activity, negative = inhibition is -7.47% [at 11.6 µM]. Consider `COc1cc(N)c(Cl)cc1C(=O)NC[C@@H]1CCN2CCC[C@@H]12`, for which the Potency entry is “inactive”. Same read-out and setting: the value for `C=C1CCC2C(C)(C)CCC[C@]2(C)[C@H]1C/C=C(\CO)C(=O)C(=O)O` (some centres undefined) was “inactive”.

Take `CC1=CC(=O)CC2C1(O)CCC(C)C21CC(c2ccoc2)OC1=O` (centres undefined): the Potency entry is “inactive”.

Regarding `COC(=O)CC1CC(c2ccc(O)cc2)=NO1` (centres undefined), the Potency result was “inactive”.

For the compound `COC(=O)C1=CO[C@@H](O[C@@H]2O[C@H](CO)[C@@H](O)[C@H](O)[C@H]2O)[C@@H]2C(COC(C)=O)=C[C@H](O)[C@H]12`, the Potency result is “inactive”. On the same count and under the same terms, for `COC(=O)c1ccnc(-c2cc(C(=O)NCCc3ccccc3)ccn2)c1` the value was “inactive”; for `COc1ccc([C@@]2(O)c3c(ccc4c3OC(C)(CCC=C(C)C)C=C4)NC(=O)[C@@H]2OC)cc1` (some centres undefined), “inactive”.
